The campaign covered roughly 39,000 compounds. About 1,500 (3.8%) were called active. The sample as a whole holds a higher share of actives than the screen did.
What follows are compounds tested on HSkMC (human skeletal muscle cells) (assay: cytotoxicity call (relative viability < 0.9)). Details: 10 µM.

Structure (SMILES)	cytotoxicity call
C[C@@H]1CCCCO[C@@H](CN(C)CC2CCCCC2)[C@@H](C)CN([C@H](C)CO)C(=O)c2cc(NC(=O)Nc3ccc4c(c3)OCO4)ccc2O1	inactive
CC12CCC3c4ccc(O)cc4CCC3C1CCC2OC(=O)CCC1CCCC1 (configuration not stated)	active
COc1ccc(S(=O)(=O)N(C)C[C@@H]2Oc3ccc(NC(=O)c4ccncc4)cc3CC(=O)N([C@@H](C)CO)C[C@H]2C)cc1	inactive
O=C1CN(S(=O)(=O)Cc2ccccc2)C[C@@H]2[C@@H](c3ccc(C#Cc4cccc(F)c4)cc3)[C@H](CO)N12	active
COC(=O)[C@H]1c2cc3c(c(O)c2[C@@H](O[C@@H]2O[C@H](C)[C@H](OC)[C@](C)(OC)[C@@H]2OC)C[C@@]1(C)O)C(=O)c1c(O)cc2c(c1C3=O)O[C@H]1O[C@@]2(C)[C@@H](O)[C@H](N(C)C)[C@@H]1O	inactive
C[C@@H]1CN([C@H](C)CO)C(=O)c2cc(NS(=O)(=O)c3cccs3)ccc2O[C@@H]1CN(C)Cc1ccc(Cl)c(Cl)c1	inactive
COCCNC(=O)C[C@@H]1CC[C@H]2[C@@H](COc3ccc(NS(=O)(=O)c4ccc(Cl)cc4)cc3C(=O)N2C)O1	inactive
COc1ccc(S(=O)(=O)Nc2ccc3c(c2)CC(=O)N([C@@H](C)CO)C[C@H](C)[C@H](CN(C)S(=O)(=O)c2ccc(F)cc2)O3)cc1	inactive
Cc1noc(C)c1S(=O)(=O)Nc1ccc2c(c1)C(=O)N([C@H](C)CO)C[C@@H](C)[C@H](CN(C)S(=O)(=O)c1cccs1)O2	inactive
COc1ccc(S(=O)(=O)Nc2ccc3c(c2)CC(=O)N([C@H](C)CO)C[C@@H](C)[C@@H](CN(C)Cc2ccc(Cl)c(Cl)c2)O3)cc1	active
Brc1ccc2nc(N3CCCN(Cc4ccccc4)CC3)nc(NC3CCN(Cc4ccccc4)CC3)c2c1	active
O=C(COC(=O)/C=C/c1cn(-c2ccccc2)nc1-c1ccc2c(c1)OCCO2)N[C@H]1CCS(=O)(=O)C1	inactive
O=C(c1cc2n(n1)CCCO2)N1CC(O)C1	inactive
C[C@H]1CN([C@@H](C)CO)C(=O)c2cccc(NC(=O)Nc3ccc4c(c3)OCO4)c2O[C@H]1CN(C)S(=O)(=O)c1cn(C)cn1	inactive
C[C@@H]1CN([C@@H](C)CO)C(=O)c2cc(NC(=O)C3CCCCC3)ccc2O[C@@H](C)CCCCO[C@H]1CN(C)C(=O)Nc1ccccc1	inactive
COc1ccc(cc1)CN1C[C@]2(CCN(CC2)Cc2ccccc2OC)c2c([nH]c3cc(ccc23)OC)[C@@H]1CO	inactive
C[C@H](CO)N1C[C@H](C)[C@@H](CN(C)CC2CC2)OCCCC[C@H](C)Oc2ccc(NC(=O)Cc3ccccc3)cc2C1=O	inactive
COc1ccc2c3c(n(c2c1)C)[C@H](CO)N(Cc1ccccc1F)C[C@]13CN(C1)C(=O)C1CCOCC1	inactive
C[C@H](CO)N1C[C@H](C)[C@@H](CN(C)Cc2ccc(-c3ccccc3)cc2)Oc2ccc(NC(=O)Nc3ccc(F)cc3)cc2CC1=O	inactive
C[C@H]1CN([C@@H](C)CO)C(=O)Cc2cc(NC(=O)Nc3ccc(C(F)(F)F)cc3)ccc2O[C@H]1CN(C)Cc1ccc(-c2ccccc2)cc1	active
COc1ccc(S(=O)(=O)N(C)C[C@@H]2Oc3cc(C4=CCCC4)ccc3S(=O)(=O)N([C@H](C)CO)C[C@@H]2C)cc1	inactive

Structure (SMILES)	cytotoxicity call
COc1ccc(S(=O)(=O)Nc2ccc3c(c2)CC(=O)N([C@@H](C)CO)C[C@H](C)[C@H](CN(C)Cc2ccc(-c4ccccc4)cc2)O3)cc1	active
COc1ccc(NC(=O)Nc2ccc3c(c2)C(=O)N([C@H](C)CO)C[C@H](C)[C@H](CN(C)Cc2ccc(Oc4ccccc4)cc2)O3)cc1	active
CO[C@@H]1CN(C)C(=O)c2ccc(NC(=O)CC(F)(F)F)cc2OC[C@H](C)N(C(=O)C2CCOCC2)C[C@H]1C	inactive
C[C@@H]1CN([C@@H](C)CO)C(=O)c2cc(NS(=O)(=O)c3ccccc3)ccc2O[C@@H]1CN(C)Cc1ccc(-c2ccccc2)cc1	active
CCCCC(=O)OC1CCC2C3CCc4cc(O)ccc4C3CCC12C (configuration not stated)	inactive
C[C@H](CO)N1C[C@H](C)[C@H](CN(C)C(=O)Nc2ccccc2)OCCCC[C@H](C)Oc2ccc(NC(=O)Nc3cccc4ccccc34)cc2C1=O	inactive
Cc1noc(C)c1S(=O)(=O)Nc1ccc2c(c1)CC(=O)N([C@@H](C)CO)C[C@@H](C)[C@H](CN(C)C(=O)NC(C)C)O2	inactive
Cc1ncc([N+](=O)[O-])n1C[C@@H](O)CCl	inactive
C[C@H]1CN([C@@H](C)CO)C(=O)c2cc(NS(=O)(=O)c3ccc(F)cc3)ccc2O[C@H]1CN(C)S(=O)(=O)c1cccs1	inactive
NCC[C@H]1CC[C@H](NC(=O)c2ccccc2F)[C@H](CO)O1	inactive
CC[C@H]1CN(C)N1C(=O)[C@@H]1CCCO1	inactive
C[C@@H]1CCCCO[C@@H](CN(C)Cc2ccncc2)[C@H](C)CN([C@@H](C)CO)C(=O)c2cc(NC(=O)CCC(F)(F)F)ccc2O1	inactive
C[C@@H]1CN([C@@H](C)CO)C(=O)Cc2cc(NC(=O)CCCN(C)C)ccc2O[C@H]1CN(C)S(=O)(=O)c1ccccc1	inactive
Cc1ccc(S(=O)(=O)N(C)C[C@@H]2OCCCC[C@@H](C)Oc3ccc(NC(=O)Nc4ccc(F)cc4)cc3C(=O)N([C@@H](C)CO)C[C@H]2C)cc1	inactive
Cc1ccc(S(=O)(=O)Nc2ccc3c(c2)C(=O)N([C@H](C)CO)C[C@H](C)[C@H](CN(C)C(=O)Nc2cccc4ccccc24)OCCCC[C@H](C)O3)cc1	active
C[C@@H]1CN([C@H](C)CO)C(=O)c2cc(NC(=O)C3CCCCC3)ccc2O[C@@H](C)CCCCO[C@@H]1CN(C)C(=O)Nc1cccc2ccccc12	active
C[C@H](CO)N1C[C@H](C)[C@@H](CN(C)Cc2ccc(Oc3ccccc3)cc2)Oc2ccc(NC(=O)Nc3ccccc3)cc2C1=O	inactive
CC(C)NC(=O)N(C)C[C@H]1Oc2c(NS(=O)(=O)c3ccc(Cl)cc3)cccc2C(=O)N([C@H](C)CO)C[C@@H]1C	inactive
Cc1ccc(S(=O)(=O)C[C@H](C)N2CCOCC2)c(S(=O)(=O)C[C@@H](C)N2CCOCC2)c1	inactive
C[C@H](CO)N1C[C@H](C)[C@@H](CN(C)Cc2ccc(Cl)c(Cl)c2)Oc2ccc(NC(=O)Nc3ccc(C(F)(F)F)cc3)cc2CC1=O	active
C[C@H]1CN([C@@H](C)CO)C(=O)c2cc(-c3cccnc3)cnc2O[C@@H]1CN(C)Cc1ccc(-c2ccccc2)cc1	inactive

Source: the antibiotic and cytotoxicity screens of Wong et al. (2023)
